This is a sample that favours compounds with a hit; in the whole collection about 1.1% have one here.
OPRM1-OPRD1 ag – agonists of human mu-delta opioid receptor heterodimerization | P35372+P41143 | cells, OPRM1-OPRD1 heterodimerization, luminescence | activation, % at 9.3 µM | 340,000 tested, 0.3% active | AID 504326;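 note: 0% = vehicle-treated cells and 100% = reference agonist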
HTR5A ag – HTR5A agonism, opioid heterodimer counter-screen; activation, % at 9.3 µM; AID 504692; 340,000 tested, 0.61% active; HTR5A agonist assay, luminescence, cell-based; in the data active = activation mostly above about 9.5%, no sharp cut-off; inactive = mostly below about 7.6%;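 note: 0% = cells with vehicle only and 100% = reference agonist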
Target sequence (P47898 whole entry, looked up): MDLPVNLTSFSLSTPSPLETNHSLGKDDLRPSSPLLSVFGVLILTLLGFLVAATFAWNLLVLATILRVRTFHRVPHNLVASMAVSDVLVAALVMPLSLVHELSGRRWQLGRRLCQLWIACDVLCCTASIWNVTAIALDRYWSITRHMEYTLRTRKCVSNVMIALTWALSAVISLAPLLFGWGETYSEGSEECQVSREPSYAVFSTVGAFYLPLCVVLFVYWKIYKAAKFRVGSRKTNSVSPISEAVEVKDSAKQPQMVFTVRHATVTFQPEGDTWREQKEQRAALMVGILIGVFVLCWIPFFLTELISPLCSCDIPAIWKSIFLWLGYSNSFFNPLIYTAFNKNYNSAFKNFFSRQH
OPRM1-OPRD1 inv – inverse agonist of human OPRM1-OPRD1 heterodimerization | P35372+P41143 | cell-based MOR-DOR heterodimer luminescence, inverse agonism | inhibition, % at 9.3 µM | 340,000 tested, 0.21% active; in the data active = inhibition above about 22%, passing the limit was not always enough;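 note: 0% = cells with DMSO and 100% = wells without cells with DMSO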
HTR5A inv ag – inverse agonist of human HTR5A in OPRM1-OPRD1 counter-screen | AID 504634 | inhibition, % at 9.3 µM | P47898 | HTR5A cell line, luminescence, inverse agonism | 340,000 tested, 0.083% active; in the data active = inhibition mostly above about 23%, no sharp cut-off; inactive = mostly below about 18%;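 note: 0% = cells with DMSO and 100% = no-cell wells with DMSO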
OPRM1-D1 ag cf – OPRM1-OPRD1 heterodimer agonism, confirmation; 830 tested, 45% active; cells, MOR-DOR heterodimerization, luminescence complementation; shares compounds with OPRM1-OPRD1 ag; activation, % at 9.3 µM;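 note: 0% = vehicle-treated cells and 100% = reference agonist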
HTR5A ag ctr2 – activates human HTR5A in OPRM1-OPRD1 agonist counter-screen; HTR5A agonist counterscreen, cell luminescence; AID 504905; shares compounds with OPRM1-OPRD1 ag; activation, % at 9.3 µM; 830 tested, 8% active; in the data active = activation above about 17%;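 note: 0% = vehicle-treated cells and 100% = reference agonist response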
An asterisk follows results filed as active; i = inactive; . = not tested or not shown. Cut-off read from the data, not from the text of the source, unless noted: active = activation above about 18%; inactive = the rest.

SMILES | OPRM1-OPRD1 ag | HTR5A ag | OPRM1-OPRD1 inv | HTR5A inv ag | OPRM1-D1 ag cf | HTR5A ag ctr2
Cc1ccccc1NC(=O)c1cccc(OCc2c(C)noc2C)c1 | -3 | -1 | 13 | 3 | . | .
COC(=O)C1CCN(C(=O)COC(=O)c2cc([N+](=O)[O-])ccc2N2CCOCC2)CC1 | -3 | 5 | 13 | 18 | . | .
CCSc1nnc2c(n1)OC(C)(C)Nc1ccccc1-2 | 0 | 10 | 0 | -10 | . | .
CCOC(=O)C1(CCCc2ccccc2)CCN(Cc2cn(CC)nc2C)CC1 | 315* | 0 | i | 0 | 20* | -1
CCN1CCN(S(=O)(=O)c2ccc(Cl)c(C(=O)N(CCc3ccccc3)Cc3ccccc3)c2)CC1 | 20* | -4 | -103 | 13 | 360* | 9
CSc1ccccc1NC(=O)CN(C)C(=O)CCc1c[nH]c2ccccc12 | -1 | -3 | 4 | -26 | . | .
O=C(NNC(=S)Nc1ccc(Br)cc1)c1ccccc1 | -2 | -6 | 16 | 11 | . | .
COC(=O)c1ccc(/C=C2\SC(=S)N(CCCC(=O)N3CCOCC3)C2=O)cc1 | -1 | 0 | 10 | -1 | . | .
COC(=O)[C@]1(Cc2ccccc2)N[C@H](CN(C)C(=O)NC(C)C)[C@@H]2C(=O)N(C)C(=O)[C@@H]21 | -3 | -4 | 14 | 14 | . | .
Cc1c(C(=O)NCC(c2ccco2)N(C)C)oc2c(Cl)cccc12 (stereo not drawn) | 32* | 0 | -171 | -24 | 20* | 30*
O=C(c1ccc(-c2cccc(C(F)(F)F)c2)o1)N1CCCCCCC1 | 3 | 4 | -14 | -10 | . | .
CC(C)CC(/C(O)=C(\C#N)c1nc2ccccc2[nH]1)N1C(=O)c2ccccc2C1=O (stereo not drawn) | 31* | 2 | -141 | -12 | 30* | 4
CN1CCN(C(=O)c2cccn(Cc3ccc(C(F)(F)F)cc3)c2=O)CC1 | -1 | 3 | 7 | -12 | . | .
Fc1ccc(C2c3cccn3CCN2C(=S)Nc2cccc(F)c2)cc1 (stereo not drawn) | 2 | 2 | -9 | -4 | . | .
Clc1cccc(Cl)c1CSc1nnc(-c2ccncc2)s1 | 21* | 2 | -105 | 4 | 8 | 5
Cc1ccc(OCC(=O)N(C)CC(=O)Nc2ccc(F)cc2)c([N+](=O)[O-])n1 | 2 | -4 | -16 | 12 | . | .
CC(=O)Nc1ccc(S(=O)(=O)NC2=C(N3CCN(Cc4ccccc4)CC3)C(=O)c3ccccc3C2=O)cc1 | 55* | -2 | -288 | 7 | 69* | -7
Cc1nc2[nH]c(=O)c3c(n2n1)NC1=C(C(=O)CC(C)(C)C1)C3c1ccccc1 (stereo not drawn) | -2 | 2 | 11 | -3 | . | .
C/C(CC(=O)Nc1ccccn1)=N\NC(=O)c1ccccc1O | 0 | 6 | 2 | -15 | . | .
COc1ccc(NC(=O)N(C)C[C@H]2Oc3c(NC(=O)Nc4ccc(C(F)(F)F)cc4)cccc3C(=O)N([C@H](C)CO)C[C@@H]2C)cc1 | -2 | 2 | 11 | -38 | . | .
N#C/C(=C(/O)COC(=O)COc1cccc(Br)c1)c1nc2ccccc2[nH]1 | 26* | 7 | -143 | -19 | 14 | 0
COc1cccc(C(=O)Nc2ccc3c(c2)C(=O)c2ccccc2C3=O)c1 | 38* | -1 | -261 | -14 | 53* | 11
CN(C)C1(CNC(=O)CC(NC(=O)c2ccccc2Cl)c2ccccc2)CCCCC1 (stereo not drawn) | 22* | 4 | -116 | -12 | 5 | 2
CCOC(=O)C1=C(CN2CC(C)CC(C)C2)NC(=O)NC1c1ccc2c(c1)OCO2 (stereo not drawn) | 26* | -3 | -137 | 26 | 24* | 5
C=CCOc1cccc(/C=C2\C(=O)N(Cc3ccc(C)cc3)C(C)=C2C(=O)OC)c1 | 0 | 4 | -1 | 1 | . | .
SMILES | OPRM1-OPRD1 ag | HTR5A ag | OPRM1-OPRD1 inv | HTR5A inv ag | OPRM1-D1 ag cf | HTR5A ag ctr2
COc1ccc(-c2nn(-c3ccccc3C)cc2CNC(C)c2cn(C)nc2C)cc1F (stereo not drawn) | 163* | 0 | i | 20 | 23* | 16
Cc1ccccc1OCc1nc(-c2ccc(NC(=O)c3ccc4c(c3)OCO4)cc2)no1 | 21* | 10 | -88 | -26 | 1 | 2
N#Cc1cnc2sc3ccccc3n2c1=N | -2 | -2 | 12 | -8 | . | .
COc1ccc(Cl)cc1NC(=O)c1cc(C)no1 | -1 | -1 | 5 | 5 | . | .
COc1cccc(CC2(CO)CCCN(Cc3ccccc3-c3ccco3)C2)c1 (stereo not drawn) | 97* | -1 | i | -29 | 128* | 1
O=[N+]([O-])c1ccc(N2CCN(CCO)CC2)cc1Sc1nc2ccccc2[nH]1 | 19* | 0 | -117 | 1 | 6 | 17*
C(=N\Nc1nc(Nc2ccccc2)nc(Nc2ccccc2)n1)/c1ccncc1 | 20* | -1 | -113 | 4 | -2 | -2
Cc1ccccc1/C=N/Nc1ccnc2cc(Cl)ccc12 | 21* | 5 | -129 | -14 | 22* | 9
O=C(C[C@H]1C/C=C\C[C@H](NC(=O)OCC2c3ccccc3-c3ccccc32)C(=O)O[C@H](c2ccccc2)CNC1=O)N[C@H](CO)Cc1ccccc1 | 239* | 21* | i | -144 | 7 | 12
COc1ccc(-n2c(N)c(C(=O)NCC3CCCO3)sc2=S)cc1 (stereo not drawn) | 3 | 5 | -14 | -24 | . | .
Oc1ccccc1CNc1ccc(Br)cn1 | 71* | 32* | -423 | -48 | 60* | 27*
O=C(CSc1nnc(CNc2ccc(F)cc2)n1Cc1ccco1)N1CCCC1 | 1 | 0 | -7 | 6 | . | .
Nc1nc(CCl)nc(Nc2ccc3ccccc3c2)n1 | 80* | 13 | -396 | -35 | 10 | 13
Cc1ccc(C(=O)OCC(=O)Nc2ccc(C(N)=O)cc2)s1 | 0 | 4 | -2 | -11 | . | .
CCOC(=O)C1(CCOc2ccccc2)CCN(Cc2ccc(OC)cc2)CC1 | 224* | -1 | i | 5 | 4 | 7
COc1cccc(CNCCc2c[nH]c3ccccc23)c1OCc1ccccc1 | 18* | 10 | -99 | -45 | 27* | 8
CCN1CCN(Cc2ccc(NC(=O)c3ccc(C)c(NC(=O)c4c[nH]c5cc(C(F)(F)F)ccc5c4=O)c3)cc2C(F)(F)F)CC1 | 47* | 0 | -286 | -12 | 39* | 3
CC(C)C(NC(=O)c1ccc(C(C)(C)C)cc1)C(=O)NCCc1ccccn1 (stereo not drawn) | 1 | 1 | -4 | -4 | . | .
O=C1NCCCC1C(=O)N/N=C/c1ccccc1[N+](=O)[O-] (stereo not drawn) | -3 | -1 | 14 | -18 | . | .
Cc1cc(C)cc(CC(Cc2nc3ccccc3[nH]2)c2nc3ccccc3[nH]2)c1 (stereo not drawn) | 66* | -8 | -376 | -16 | 0 | -2
COc1ccc(Nc2oc(-c3ccccc3F)nc2C#N)cc1 | 4 | 1 | -23 | -3 | . | .
O=C(O)c1ccc2nc(-c3ccco3)c(-c3ccco3)nc2c1 | 4 | 0 | -19 | 6 | . | .
Cc1cc(C)cc(NC(=O)Cn2nnc(C(=O)NCCc3ccccc3)c2N)c1 | 21* | 7 | -104 | -6 | 12 | 8

Assay outcomes as filed in PubChem BioAssay.
